Most compounds without a hit are left out; they make up all but 2.6% or so of the library.
Gli-Sufu antag = blocks Gli-Sufu signaling in a luciferase reporter | Sufu-KO-LIGHT fibroblasts, Gli luciferase reporter luminescence | inhibition, % at 5 µM | hit rate 0.74% among 340,000 | AID 588413;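 active means inhibition above about 55%, limit read from the data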;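 further: 0% = DMSO-treated cells and 100% = wells with medium but no cells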
H9c2 TAG inh = inhibitors of triacylglycerol accumulation. H9c2 cells, Nile Red lipid (TAG) fluorescence; cells loaded with 200 µM oleic acid. hit rate 0.66% among 230,000. inhibition, % at 12.5 µM;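 active means pattern-corrected inhibition of lipid staining of at least 50% with the nuclear-stain viability signal not falling by more than 50%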;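 further: 0% = DMSO wells and 100% = triacsin C control wells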
Jurkat NFkB inh = lowers PMA/ionomycin-induced NF-kB signal in Jurkat cells; hit rate 0.53% among 330,000; AID 435003; inhibition, % at 4 µM; PMA/ionomycin-induced NF-kB luciferase reporter, luminescence; in the data active means inhibition above about 50%
H9c2 protect = modulators protecting cardiomyocytes from myocardial damage | protection from H2O2 cell death, % at 20 µM | AID 588492 | hit rate 0.63% among 360,000 | H9c2 cardiomyocytes, H2O2 injury protection, ATPLite, 2 h;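 active means compounds giving at least 50% protection of heart cells from peroxide-induced death in the single-dose screen, raw or plate-pattern-corrected value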;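 further: 0% = DMSO wells with peroxide and 100% = DMSO wells without peroxide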
NR2F2 inh = inhibitors of human COUP-TFII (NR2F2); P24468; HEK293T NGFI-A luciferase reporter, luminescence; inhibition, % at 8.6 µM; hit rate 0.7% among 370,000;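 active means inhibition above a per-plate cutoff, mean inhibition of test wells between control levels plus 3 SD, cut at about 38% in these data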;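 further: cells cotransfected with COUP-TFII expression vector driving the NGFI-A reporter; 0% = median of COUP-TF2 test wells and 100% = reporter-only cells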
Target sequence (P24468 whole entry, looked up): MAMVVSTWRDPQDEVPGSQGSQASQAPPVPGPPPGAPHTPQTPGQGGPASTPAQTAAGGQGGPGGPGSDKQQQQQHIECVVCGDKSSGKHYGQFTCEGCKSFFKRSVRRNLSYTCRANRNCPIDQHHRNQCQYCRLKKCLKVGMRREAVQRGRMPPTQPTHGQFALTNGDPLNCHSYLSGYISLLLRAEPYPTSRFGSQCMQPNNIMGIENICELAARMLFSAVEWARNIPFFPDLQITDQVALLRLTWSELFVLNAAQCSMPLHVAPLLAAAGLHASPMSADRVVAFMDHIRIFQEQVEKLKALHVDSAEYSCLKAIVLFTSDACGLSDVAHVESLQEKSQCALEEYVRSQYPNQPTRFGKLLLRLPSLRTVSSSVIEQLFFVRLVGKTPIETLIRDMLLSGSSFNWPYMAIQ
697 NFkB inh = lowers PMA/ionomycin-induced NF-kB signal in 697 B cells. 697 B-cell NF-kB luciferase reporter, 16 h. inhibition, % at 4 µM. hit rate 0.33% among 330,000; in the data active means inhibition above about 35%
TAG conf = confirmation of triacylglycerol accumulation inhibitors. H9c2 lipid accumulation, Nile Red fluorescence; cells loaded with 200 µM oleic acid. hit rate 71% among 990. shares compounds with H9c2 TAG inh. inhibition, % at 12.5 µM;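 active means mean inhibition across replicates of 40% or more; inactive means mean inhibition below 40%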;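 further: plate controls were DMSO only wells for no effect and Triacsin C treated wells for full effect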
* marks the source's active call; other numbers are inactive results; nt = no result given.

SMILES | Gli-Sufu antag | H9c2 TAG inh | Jurkat NFkB inh | H9c2 protect | NR2F2 inh | 697 NFkB inh | TAG conf
O=C(N[C@H](C(=O)N1CCC[C@H]1C(=O)NCCc1ccccc1Cl)c1ccccc1)C1CCCC1 | nt | nt | nt | nt | 0 | nt | nt
O=C(Cc1nnc(NC(=O)c2ccccc2)s1)N/N=C\c1ccc(O)c(O)c1 | 5 | 11 | -7 | 2 | 18 | -16 | nt
O=C(/C=C/c1ccccc1)Oc1cccc2cccnc12 | 2 | 50* | -16 | -2 | -18 | -2 | -5
Cc1ccc(C2C(C=Nc3c(C)n(C)n(-c4ccccc4)c3=O)=C(c3ccccc3)Oc3ccccc32)cc1 (stereo not drawn) | 8 | 69* | 15 | -3 | 5 | -27 | 57*
CC(C)(C)N(Cc1cn(CC2CCCCC2)nn1)S(=O)(=O)c1ccccc1Br | nt | nt | nt | nt | -15 | nt | nt
CCCCNC(=O)c1cnc(Cc2c[nH]c3ccccc23)c(I)c1 | nt | 65* | nt | -5 | 5 | nt | 15
Cc1cccc(NC(=O)CCC2CCN(C(=O)c3ccc(C)s3)CC2)c1 | 14 | nt | 2 | -1 | -1 | 10 | nt
CNC(=S)NN=C(C)CCCC(C)=NNC(=S)NC | 43 | 71* | nt | -16 | -11 | nt | 95*
N=c1c(C(=O)NCc2ccc(F)cc2)cc2c(=O)n3ccccc3nc2n1CC1CCCO1 (stereo not drawn) | 23 | 51* | 8 | 10 | 1 | -34 | 35
Cc1cc(N2CCCCCC2)n2nc(C)c(-c3ccccc3)c2n1 | 48 | nt | 6 | -9 | -9 | -26 | nt
CC(C)(C)c1csc(NC(=O)c2cccs2)n1 | -74 | 73* | -50 | -12 | -26 | -151 | 34
COC(=O)C1=C(C)N(Cc2cccc(C(F)(F)F)c2)C(=NCc2cc(OC)c(OC)c(OC)c2)NC1c1ccccc1C(F)(F)F (stereo not drawn) | nt | nt | nt | nt | 0 | nt | nt
CC1(C(=O)NCc2cccs2)Cc2c(-c3ccc4c(c3)OCO4)ccnc2O1 (stereo not drawn) | nt | 54* | nt | -4 | -6 | nt | 52*
CC1(C(=O)Nc2cccc(Oc3ccccc3)c2)Cc2c(-c3ccc4c(c3)OCO4)ccnc2O1 (stereo not drawn) | nt | 63* | nt | -8 | -6 | nt | 47*
O/N=C/c1cc(Br)ccc1OCc1ccc(F)cc1 | -10 | -7 | -11 | -22 | -6 | 0 | nt
NNC(=O)c1cccc(COc2ccccc2Br)c1 | -151 | 10 | -41 | 1 | -50 | -73 | nt
COc1ccc2[nH]c3c(c2c1)CCN1C(=O)C(CC(=O)NC/C=C(\C)CCC=C(C)C)C[C@H](C(=O)N(C(C)C)C(C)C)[C@@]31C (stereo partly drawn) | 3 | 55* | nt | -24 | -9 | 5 | 55*
CN(Cc1ccc(Cl)cc1)C(=O)CCl | -6 | 52* | 18 | -7 | 0 | 18 | 60*
NC(c1csc(Nc2ccc(C(=O)c3ccccc3)cc2)n1)C1CCCCC1 (stereo not drawn) | nt | 57* | nt | -23 | 9 | nt | 36
CC(C)(C)NCCC(O)c1cc(C(F)(F)F)nc2c(C(F)(F)F)cccc12 (stereo not drawn) | 20 | 65* | nt | 0 | -15 | nt | 63*
CC(CCN1CCC(C(O)(c2ccccc2)c2ccccc2)CC1)Oc1ccccc1C#N (stereo not drawn) | nt | nt | nt | nt | 4 | nt | nt
O=C(Nc1ccccc1N1CCCCC1)c1ncoc1-c1ccc(F)cc1 | 6 | 55* | -7 | -2 | 22 | -19 | 43*
CC1(C(=O)NCc2ccccc2)Cc2c(-c3cccc(C(N)=O)c3)ccnc2O1 (stereo not drawn) | nt | 55* | nt | 8 | -6 | nt | 60*
CCC(C)(C)NC(=O)C(c1ccccc1F)N(Cc1ccco1)C(=O)c1csnn1 (stereo not drawn) | -6 | 53* | 12 | 5 | 9 | 10 | 19
Cc1ccc(F)cc1C(=O)N(Cc1ccccn1)CC1CCCO1 (stereo not drawn) | nt | nt | nt | nt | -8 | nt | nt
SMILES | Gli-Sufu antag | H9c2 TAG inh | Jurkat NFkB inh | H9c2 protect | NR2F2 inh | 697 NFkB inh | TAG conf
CCC1=Nc2cc(C(=O)NCCCOC)ccc2Sc2ccccc21 | 16 | 61* | 46 | -1 | -61 | 5 | 45*
CCOC(=O)c1c2c3c(cccc3[nH]c1=O)C(=O)c1ccccc1-2 | 5 | 4 | 10 | 16 | 5 | -1 | nt
CCOc1c(Cl)cc(/C=C/C(=O)N(CC)CC(=O)NCc2cccs2)cc1OC | -6 | 59* | 3 | -4 | 11 | 1 | 43*
O=C(CCC(=O)N1CCOc2ccc(Cl)cc21)NCCCN1CCN(c2ccccc2F)CC1 | 13 | -9 | -8 | 11 | 2 | -3 | nt
COc1cc(C(=O)NC2CCCc3ccccc32)cc(OC)c1C (stereo not drawn) | -3 | nt | 14 | -3 | 20 | 5 | nt
COc1ccc(C(=O)Nc2ccc(Cl)cc2C(=O)NCc2ccco2)cc1OC | 12 | 52* | -19 | 24 | 2 | -17 | 17
N/C(=N\OC(=O)/C=C/c1ccccc1Cl)c1cccnc1 | -35 | -7 | -94 | -6 | -33 | -125 | nt
CCOC(=O)N1CCC(N2Cc3cccc(C(=O)Nc4ccc(CC)cc4)c3C2=O)CC1 | 3 | 70* | 6 | 6 | 6 | 11 | 27
C[C@@H]1COc2cc(Br)ccc2S(=O)(=O)N1Cc1cn(CCC2OCCO2)nn1 | nt | nt | nt | nt | 1 | nt | nt
CN(C)c1ccc(C(=O)NCCc2ccccc2-c2ccccc2CCC(=O)NCc2ccccc2)cc1 | nt | nt | nt | nt | -7 | nt | nt
COC(=O)[C@H](CC(C)C)N(CCc1cn(Cc2ccc(C)cc2)nn1)S(=O)(=O)c1ccc(F)cc1Br | nt | nt | nt | nt | 16 | nt | nt
O=C(c1ccoc1)N1CCN(c2cc(-c3ccccc3)nc3cc(-c4ccc(Br)cc4)nn23)CC1 | nt | 75* | nt | 14 | -6 | nt | 65*
COC(=O)N/N=C/c1cc(Br)ccc1O | 10 | 2 | -7 | 0 | 13 | -2 | nt
Cc1cc(C)n(-c2ccc(C(=O)Nc3ccc(S(=O)(=O)N(C)C)cc3)cc2)n1 | 4 | nt | -3 | 8 | 32 | -23 | nt
CC(C)COc1ccc(C(=O)Nc2scc(-c3ccc(Cl)cc3Cl)c2C(N)=O)cc1 | 19 | 60* | 16 | -2 | -1 | 3 | 39
COc1ccc(N2CCN(C(=O)Nc3ccc(S(=O)(=O)N(C)C)cc3)CC2)cc1 | 0 | 0 | -7 | -3 | -8 | 1 | nt
CCC[C@H]1[C@@H](OC(=O)NCc2cccc(Cl)c2)CC[C@@]23CCCN2C(=O)CCC[C@@H]13 | nt | nt | nt | nt | 21 | nt | nt
O=C(Nc1cccc(Cl)c1)c1nc[nH]c1C(=O)NCCCNC(=O)c1[nH]cnc1C(=O)Nc1cccc(Cl)c1 | 19 | 70* | 3 | 80* | 2 | 13 | 85*
CCOC(=O)c1cc(-c2ccncc2)nc2c1c(C)nn2-c1ccccn1 | 11 | 68* | 3 | 0 | -15 | -2 | 43*
C#CCOCCOCCOCCNc1nc(N2CCN(C(=O)[C@H](CCCCN)n3cc([C@@H](N)CO)nn3)CC2)nc(N2CCN(C(=O)[C@H](CCCCN)n3cc([C@@H](N)CC(C)C)nn3)CC2)n1 | -11 | 70* | -9 | -4 | 5 | -16 | -1

Source: PubChem BioAssay (several laboratories)
